PrP 5UTR inh: inhibition of PrP 5' UTR reporter expression; inhibition, % (concentration not given with the values); cell-based PrP 5' UTR mRNA reporter, plate reader; AID 488862; hit rate 0.35% among 340,000; in the data active = inhibition above about 52%
PriA SSB inh: blocks PriA binding to SSB C-terminal tail; AlphaScreen SSBct-PriA binding, biotinylated peptide; inhibition, % at 33 µM; hit rate 0.6% among 430,000; AID 1272365; in the data active = inhibition mostly above about 37%, no sharp cut-off; inactive = mostly below about 20%
PfHsp40 yeast: rescue of PfHsp40-mediated yeast toxicity | S. cerevisiae expressing PfHsp40, growth rescue, ATP luminescence | growth rescue, % at 12.5 µM | hit rate 0.68% among 340,000 | AID 504582; in the data active = growth rescue above about 28%, passing the limit was not always enough;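 also: yeast W303a lacking pdr1 and pdr3 grown in galactose medium; growth measured after three days at 30 °C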
RecA splice inh: Mtb RecA intein splicing inhibition | hit rate 0.75% among 290,000 | cell-free RecA intein splicing, fluorescence | inhibition, % (concentration not given with the values) | P9WHJ3; in the data active = inhibition above about 30%
Target sequence (P9WHJ3 whole entry, looked up, canonical isoform): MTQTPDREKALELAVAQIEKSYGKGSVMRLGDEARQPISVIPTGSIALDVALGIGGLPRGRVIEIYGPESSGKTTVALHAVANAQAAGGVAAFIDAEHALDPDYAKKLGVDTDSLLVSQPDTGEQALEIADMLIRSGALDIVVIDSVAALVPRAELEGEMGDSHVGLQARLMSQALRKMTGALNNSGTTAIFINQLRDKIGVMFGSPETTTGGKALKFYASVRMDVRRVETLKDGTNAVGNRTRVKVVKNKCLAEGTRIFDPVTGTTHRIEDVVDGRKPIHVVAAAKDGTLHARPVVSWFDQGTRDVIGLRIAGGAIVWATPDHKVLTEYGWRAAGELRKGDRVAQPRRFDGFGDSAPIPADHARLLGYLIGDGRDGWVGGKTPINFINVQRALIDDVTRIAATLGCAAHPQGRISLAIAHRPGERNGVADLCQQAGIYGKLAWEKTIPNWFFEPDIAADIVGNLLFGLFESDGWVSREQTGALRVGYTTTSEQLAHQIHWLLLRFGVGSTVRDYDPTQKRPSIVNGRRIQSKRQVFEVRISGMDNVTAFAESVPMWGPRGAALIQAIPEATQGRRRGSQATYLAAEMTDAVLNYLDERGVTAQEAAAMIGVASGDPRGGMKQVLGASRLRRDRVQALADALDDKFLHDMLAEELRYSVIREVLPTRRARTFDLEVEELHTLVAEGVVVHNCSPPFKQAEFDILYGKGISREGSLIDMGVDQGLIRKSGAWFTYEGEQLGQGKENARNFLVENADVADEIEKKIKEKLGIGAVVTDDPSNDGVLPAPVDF
PrPC surface inh: reduces human prion protein on the cell surface. inhibition, % at 13.8 µM. P04156. hit rate 0.43% among 370,000. cell surface PrPC, TR-FRET read-out; in the data active = inhibition above about 24%
BJeLR viability: kills HRASV12-expressing BJeLR cells | inhibition, % (no concentration beside the values) | AID 1554 | hit rate 0.17% among 300,000 | BJeLR (HRASV12) viability, CellTiter-Glo ATP luminescence, 48 h; in the data active = inhibition above about 50%
Of the large screens only hits and unclear results are named; the others gave an inactive call; ! = repeats disagree. Shown are actives, neighbours in structure and some others; about 1.9% of the full set was active somewhere.

CCCN1CCCc2cc(CCNS(=O)(=O)c3ccccc3Cl)ccc21	PriA SSB inh active! (no result: PrP 5UTR inh, PfHsp40 yeast, RecA splice inh, PrPC surface inh, BJeLR viability)
O=C(NCc1ccc(Cl)cc1)C(=O)Nc1cccc(N2CCCS2(=O)=O)c1	none (no result: PrP 5UTR inh, PfHsp40 yeast, RecA splice inh, PrPC surface inh, BJeLR viability)
Cc1cc(N)n(-c2nc3c(c(=O)[nH]2)CCCC3)n1	PriA SSB inh 93 (no result: PrP 5UTR inh, PfHsp40 yeast, RecA splice inh, PrPC surface inh, BJeLR viability)
O=C(Nc1ccc2sccc2c1)c1ccc([N+](=O)[O-])s1	PriA SSB inh 46 (no result: PrP 5UTR inh, PfHsp40 yeast, RecA splice inh, PrPC surface inh, BJeLR viability)
O=C(CNCc1ccccn1)Nc1cc(S(=O)(=O)N2CCCCC2)ccc1Cl	PriA SSB inh 41
CN(C)CCCN(C(=O)c1ccc(S(=O)(=O)N2CCc3ccccc32)cc1)c1nc2c(Cl)cccc2s1	PriA SSB inh 46
CS(=O)(=O)N(CC(=O)N1CCCCC1)Cc1ccccc1	PriA SSB inh 59 (no result: RecA splice inh)
O=C(NCc1cc(-c2cccs2)on1)c1ccc(S(=O)(=O)N2CCOCC2)cc1	none (no result: PrP 5UTR inh, PfHsp40 yeast, RecA splice inh, PrPC surface inh, BJeLR viability)
COc1ccc(OC)c(-c2c3cc(O)c(=O)cc-3oc3cc(O)c(O)cc23)c1	PfHsp40 yeast 287 (no result: RecA splice inh, PrPC surface inh, BJeLR viability)
Cc1ccc(-c2nnc(NC(=O)c3ccc(S(C)(=O)=O)cc3)o2)cc1	none (no result: PrP 5UTR inh, PfHsp40 yeast, RecA splice inh, PrPC surface inh, BJeLR viability)
O=C1CN(C(=O)Cc2cccs2)c2ccccc2N1	none (no result: PrP 5UTR inh, PfHsp40 yeast, RecA splice inh, PrPC surface inh, BJeLR viability)
CCc1ccc(C(=O)Nc2nc(-c3ccccn3)cs2)cc1	PriA SSB inh 85 (no result: PrP 5UTR inh, PfHsp40 yeast, RecA splice inh, PrPC surface inh, BJeLR viability)
CC1=NCCN1S(=O)(=O)c1cc([N+](=O)[O-])ccc1Cl	PriA SSB inh 35!
COc1ccccc1NC(=O)CSc1nnc(-c2cccnc2)n1Cc1ccco1	none (no result: PrP 5UTR inh, PfHsp40 yeast, RecA splice inh, PrPC surface inh, BJeLR viability)
O=C(O)CC1SC(=NN=Cc2ccc(-c3ccccc3[N+](=O)[O-])o2)NC1=O (stereo not drawn)	none (no result: PrP 5UTR inh, PfHsp40 yeast, RecA splice inh, PrPC surface inh, BJeLR viability)
NNc1nc(N)nc(-c2ccccn2)n1	PriA SSB inh 152 (no result: PrP 5UTR inh, PfHsp40 yeast, RecA splice inh, PrPC surface inh, BJeLR viability)
O=C(c1ccccc1)c1ccc(Cn2cc(-c3ccccc3)nn2)cc1	PfHsp40 yeast 723
Nc1ccc2nc(-c3ccccn3)[nH]c2c1	PriA SSB inh 96
COc1ccc(C(=O)NN=C2CCCC2)cc1OC	none
OCCN(CCO)c1ccc(C(c2ccccc2Cl)c2ccc(N(CCO)CCO)cc2Cl)c(Cl)c1	RecA splice inh 32 (no result: PrPC surface inh)
O=[N+]([O-])c1ccc(NNC(=S)NC2CCS(=O)(=O)C2)c([N+](=O)[O-])c1 (stereo not drawn)	PriA SSB inh 51 (no result: PrP 5UTR inh, PfHsp40 yeast, RecA splice inh, PrPC surface inh, BJeLR viability)
COc1ccc(CC2NCCC3(O)CCCCC23)cc1 (stereo not drawn)	none
COc1ccc(S(=O)(=O)N=C2C=C(Nc3cccc(C)c3)C(=O)c3ccccc32)cc1	none (no result: PrP 5UTR inh, PfHsp40 yeast, RecA splice inh, PrPC surface inh, BJeLR viability)
CCCN1CCCc2cc(CCNC(=O)c3cc(Cl)ccc3OC)ccc21	PriA SSB inh 66 (no result: PrP 5UTR inh, PfHsp40 yeast, RecA splice inh, PrPC surface inh, BJeLR viability)
Cc1ccc(NC(=O)NNC(=O)COc2ccc([N+](=O)[O-])cc2)cc1C	PriA SSB inh 40
CC(=O)CCC1C2C(O)C(C(C)C)C(OC(=O)/C=C/c3ccccc3)CC12C (stereo not drawn)	none
O=C(Nc1nc(-c2ccccn2)cs1)c1ccccc1Cl	PriA SSB inh 100 (no result: PrP 5UTR inh, PfHsp40 yeast, RecA splice inh, PrPC surface inh, BJeLR viability)
Cc1ccc(NC(=O)c2cc3ccccc3o2)cc1S(=O)(=O)N(C)C	none (no result: RecA splice inh, BJeLR viability)
CC(C)CC(=O)N1CCN(Cc2cccc(F)c2)CC1	none
Cc1c2cc[n+](CCN3CCCCC3)cc2c(C)c2c1[nH]c1ccc(O)cc12	PfHsp40 yeast 53 (no result: RecA splice inh, PrPC surface inh, BJeLR viability)
COc1cccc2sc(N(CCCN(C)C)C(=O)c3ccc(S(=O)(=O)N4CCCc5ccccc54)cc3)nc12	PriA SSB inh 20!
c1csc(-c2nc(CCn3cnc4ccccc43)no2)c1	none (no result: PrP 5UTR inh, PfHsp40 yeast, RecA splice inh, PrPC surface inh, BJeLR viability)
N#CSCC(=O)c1cccc2ccccc12	PfHsp40 yeast 146 (no result: RecA splice inh, BJeLR viability)
O=C(Cn1c(-c2ccccn2)nc2ccccc21)N1CCc2ccccc21	none (no result: PrP 5UTR inh, PfHsp40 yeast, RecA splice inh, PrPC surface inh, BJeLR viability)
COc1ccc(N2CCN(CC(O)COc3ccc(Cl)cc3Cl)CC2)cc1 (stereo not drawn)	none (no result: PrP 5UTR inh, PfHsp40 yeast, RecA splice inh, PrPC surface inh, BJeLR viability)
COc1cc(C(c2c(C)n(C)n(-c3ccccc3)c2=O)c2c(C)n(C)n(-c3ccccc3)c2=O)cc(Br)c1O	none
O=C1OCC(CO)(CO)N=C1NNc1ccc(Cl)c(Cl)c1	PfHsp40 yeast 305
COc1ccc(C(=O)NCCc2ccc3c(c2)CCCN3C)cc1	none (no result: PrP 5UTR inh, PfHsp40 yeast, RecA splice inh, PrPC surface inh, BJeLR viability)
NC(=NOC(=O)CC1CCCCC1)c1cccc([N+](=O)[O-])c1	none (no result: PrP 5UTR inh, PfHsp40 yeast, RecA splice inh, PrPC surface inh, BJeLR viability)
COc1cccc(CN(C)CC(=O)Nc2cc(S(=O)(=O)N3CCCC3)ccc2Cl)c1OC	PriA SSB inh 42 (no result: RecA splice inh, BJeLR viability)
O=C(CCl)Nc1cn(-c2ccccc2)nc1-c1ccccc1	RecA splice inh 40
Nc1nc(-c2ccccn2)nc2ccccc12	PriA SSB inh 140 (no result: PrP 5UTR inh, PfHsp40 yeast, RecA splice inh, PrPC surface inh, BJeLR viability)
